# Shown are actives, neighbours in structure and some others; about 4% of the full set was active somewhere.
# KKLEB tox: counter-screen for CF NF-kB inhibitors: cytotoxicity. KKLEB CF airway cells viability, ATPlite luminescence, overnight; active compounds read low; cells stimulated with P. aeruginosa culture filtrate. activity change (cytotoxicity), % at 5 µM. 360,000 compounds, 0.36% hits;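 active = corrected activity change at or below -50% at 5 µM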
# Peg3 prom inh: reduces Peg3 promoter-driven luciferase expression in HeLa | HeLa PEG-Prom luciferase reporter, luminescence, overnight | inhibition, % at 20 µM | 360,000 compounds, 1.7% hits | AID 588405;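 active = inhibition of at least 50% at 20 µM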
# CF NFkB inh: inhibitors of cystic fibrosis induced NF-kB; KKLEB NF-kB-GFP reporter, PAF-induced, GFP fluorescence overnight; inhibition, % at 5 µM; 360,000 compounds, 0.86% hits;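 active = at least 50% inhibition at 5 µM, scaled per plate between neutral and stimulator controls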;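 note: PAF is a Pseudomonas aeruginosa culture filtrate used as stimulus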
# HIF-2a block: blocks HIF-2a reporter activity; 786-0 RCC cells HIF-2a reporter, luciferase luminescence, overnight; inhibition, % at 18.8 µM; 360,000 compounds, 0.72% hits; AID 624352;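 active = inhibition of the luminescence signal of 40% or more relative to plate controls, in a single-dose primary screen at 18.75 µM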
# TROY NFkB inh: TROY signaling inhibition; Q293 LMP1-TROYcd NF-kB luciferase reporter, 4 h; inhibition, % at 10 µM; 360,000 compounds, 0.98% hits; AID 1347056;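 active = compounds whose plate-normalised and pattern-corrected inhibition of the luciferase reporter signal at the single screening dose is 50% or more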
# TWEAK-Fn14 inh: TWEAK-Fn14 signaling inhibition; inhibition, % at 10 µM; AID 1159606; TWEAK-stimulated Fn14 reporter cells, luciferase luminescence, 8 h; 360,000 compounds, 2% hits; in the data active = inhibition above about 50%
# Hits are given with their value; i = inactive; nt = no result shown.
SMILES,KKLEB tox,Peg3 prom inh,CF NFkB inh,HIF-2a block,TROY NFkB inh,TWEAK-Fn14 inh
COc1ccc(-c2csc(NC(=O)CSc3nc(SC)ns3)n2)cc1,i,i,i,i,54,69
COc1ccc(OC)c(S(=O)(=O)Nc2ccc(O)c3ccccc23)c1,i,67.4,63.7,i,i,i
COC(=O)c1c[nH]c2c1-c1cc(C(=O)OCc3ccccc3)n(S(=O)(=O)c3ccc(C)cc3)c1C(=O)C2=O,i,81.9,85.7,i,57.1,98.9
CC(=O)c1c(N2CCOCC2)[nH]c(-c2ccccc2)nc1=S,i,i,i,i,67,i
CCOC(=O)/C(C#N)=C1/C=C(C)NC(c2ccccc2O)=N1,i,i,i,i,54,57
Nc1nc2ccccc2n1C(=O)c1ccccc1,i,i,i,i,i,77.9
O=C(CC(SCCO)c1ccc([N+](=O)[O-])cc1)c1ccco1 (centres undefined),i,72,i,i,i,i
COc1ccc(-n2c(-c3ccc(Br)cc3)c[n+]3c2CCc2ccccc2-3)cc1,i,i,i,i,i,i
O=C(NC1=C(Nc2ccc(Cl)cc2)C(=O)c2ccccc2C1=O)c1ccccc1,i,i,i,i,i,i
CN(C)C(=O)CSc1ncnc2scc(-c3ccccc3)c12,i,i,i,i,i,i
O=C(Nc1ccccc1)c1cn2ccccc2n1,i,i,i,i,i,89
CSc1nsc(NC(=O)CCNC(=O)c2ccc([N+](=O)[O-])cc2)n1,i,i,i,i,i,i
Cc1ccc2cc(CN(C(=O)C3CCCO3)C3CCCCC3)c(=O)[nH]c2c1 (centres undefined),i,i,i,i,i,i
Cc1cc(SCC(=O)OC/C(O)=C(\C#N)c2nc3ccccc3[nH]2)c(C)cc1Br,i,51,i,i,i,i
CC(=O)c1ccc(NC(=O)CN2CCN(CC(=O)Nc3ccc(C(C)=O)cc3)CC2)cc1,i,i,i,i,i,i
O=C(CN1C(=O)c2ccccc2S1(=O)=O)c1ccccc1,i,53,i,46,77,100
c1ccc(CNc2nc(-c3cccnc3)nc3ccccc23)cc1,i,i,i,i,i,i
COc1cc(C(=O)NCc2ccc3c(c2)OCO3)ccc1OCc1c(C)noc1C,i,i,i,i,i,i
COc1cc(/C=N/NC(=O)c2cccc([N+](=O)[O-])c2)ccc1OCc1ccccc1,i,i,i,i,i,i
CC(C)CN(C(=O)c1nn(C)c(=O)c2ccccc12)c1nc2ccccc2s1,i,i,i,i,i,i
CC(C)C[C@H]1CNC(=S)N1C[C@H]1CCCN1C[C@H](CC(C)C)N1C[C@H](Cc2ccc(O)cc2)N(CCc2ccccc2)C1=S,i,69,i,i,i,i
CN(C)S(=O)(=O)Oc1cccc(C(=O)Nc2cccc(Cl)c2)c1,i,i,i,i,i,i
CCc1cc2c(SCC(=O)C(C#N)=C3N(C)c4ccccc4N3C)ncnc2s1,i,i,i,i,i,i
O=C(c1ccoc1)N1CCN(c2cc(-c3ccco3)nc3cc(-c4ccccc4)nn23)CC1,i,73.6,i,i,i,i
O=C(Nc1ccc([N+](=O)[O-])cc1)c1nc[nH]c1C(=O)NC1CCCCC1,-51.1,i,i,i,i,i
SMILES,KKLEB tox,Peg3 prom inh,CF NFkB inh,HIF-2a block,TROY NFkB inh,TWEAK-Fn14 inh
COc1ccccc1-c1csc(NC(=O)c2cc(-c3cccs3)nc3ccccc23)n1,i,i,i,i,i,i
CC1CCCN(CCCNC(=O)c2cc3c(Cl)nc4ccccc4c3s2)C1 (centres undefined),i,92,i,i,i,i
O=C(Cn1cnc2ccccc2c1=O)c1ccccc1,i,i,i,i,i,i
O=C(O)c1cccc(NC2=C(Cl)C(=O)c3ccccc3C2=O)c1,i,i,i,i,i,59.6
COc1ccc(-n2nc3cc(C)c(NC(=S)NC(=O)c4ccccc4C)cc3n2)cc1,-59,i,55,i,i,i
Cc1ccc(S(=O)(=O)Nc2ccc(NC(=O)c3cccs3)cc2)cc1,i,i,i,i,i,i
COc1ccc(N2C(=O)C3CC(C)=C(C)CC3C2=O)c(OC)c1 (centres undefined),i,i,i,i,i,i
CS(=O)(=O)N1CCC(Oc2ccccc2C(=O)NC(C2CC2)C2CC2)CC1,i,i,i,i,i,i
CCN1C/C(=C/c2cccc([N+](=O)[O-])c2)C(=O)/C(=C/c2cccc([N+](=O)[O-])c2)C1,i,104,102,97,i,95
COCCN(C(=O)COC(=O)Cc1c(C)nc2ccccc2c1C)c1c(N)n(CC(C)C)c(=O)[nH]c1=O,i,i,i,i,i,i
COc1cc(-c2cc(C(=O)Nc3ccccc3N3CCOCC3)c3ccccc3n2)cc(OC)c1OC,i,i,i,i,i,i
CCOc1cccc(CNCc2ccc(C(=O)O)cc2)c1,i,i,i,i,i,i
CCCCC[C@H](O)/C=C/[C@@H]1[C@@H](C/C=C\CCCC(=O)OC)[C@@H](O)C[C@H]1O,i,i,i,i,i,i
Cc1ccc(Cl)cc1N1CCN(C(=O)c2ccc(CS(=O)Cc3ccc(Cl)cc3)o2)CC1 (centres undefined),i,i,i,i,53.6,i
Cc1cc(C)cc(NC(=O)/C=C/c2ccc([N+](=O)[O-])s2)c1,i,i,i,i,i,i
COc1ccc(NC(=O)c2cc(C3CCCCN3C(=O)OCc3ccccc3)on2)c(C)c1 (centres undefined),i,i,i,i,i,i
COc1ccc(Nc2oc(COc3ccc(C)cc3)nc2C#N)cc1,i,i,i,i,i,69
COc1cccc(-c2cc3nc(-c4ccccc4)cc(N4CCN(C(=O)c5ccoc5)CC4)n3n2)c1,i,71.6,i,i,i,i
COc1cccc(-n2nc(C(N)=O)c(O)cc2=O)c1,i,i,i,i,i,i
N#C/C(=C\c1ccc[nH]1)C(=O)NC1CC1,i,i,i,i,i,i
Cc1cccc(OCCNC(=O)c2ccc(Cl)c(S(=O)(=O)NCc3cccnc3)c2)c1,i,i,i,i,i,i
COc1ccc(CCNC(=O)c2nnn(-c3ccc4c(c3)OCCO4)c2N)cc1OC,i,i,i,51.2,87.0,97.3
OCc1cn(-c2ccccc2)nc1-c1ccc(-c2nn(-c3ccccc3)cc2CO)cc1,i,i,i,i,i,52
O=C(N=C1c2ccccc2CN1c1ccc(F)c(F)c1)c1cccnc1,i,i,i,i,i,52.3
C/C(=N/NS(=O)(=O)c1ccc(C)cc1)c1ccc2c(c1)OCO2,i,i,i,i,i,i
CC(=O)N(CN1C(=O)CCC1=O)c1ccc(Cl)c(Cl)c1,i,51,i,i,58,73
COc1cccc(/C=N/Nc2ncnc(Cl)c2N)c1O,i,84.6,i,62.9,60.6,i
CC(C)CC(N)c1csc(NC(=O)C(c2ccccc2)c2ccccc2)n1 (centres undefined),i,95,i,i,i,i
O=C(CSc1ccccc1F)Nc1ccc(N2CCOCC2)cc1,i,i,i,i,i,i
CCC(C)NC(=O)CC(NS(=O)(=O)c1ccc(Cl)cc1)c1ccco1 (centres undefined),i,i,i,i,i,59
